Here are results for 5 compounds from PubChem BioAssay.

Activity calls are given as the source filed them.

Test [1] is described as follows: small molecules captured by biotinylated probe aFSTL3 – biochemical, small-molecule microarray, fluorescence 635/667, stem cell growth factor project, primary screen (AID 1064).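 Also: measures binding of the biotinylated anti-FSTL3 antibody to printed compounds.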 Conditions: higher = more signal.
Test [2] is described as follows: binders from COS7 lysate, DM2A8 probe, primary screen, torsin A project, cell lysate, small-molecule microarray, fluorescence 635/667 (AID 1065). Conditions: higher = more signal, COS7 lysate expressing mutant human TOR1A.
The nature of test [3]: small molecules captured by biotinylated probe aFGF2 – biochemical, small-molecule microarray, fluorescence 635/667, stem cell growth factor project, primary screen (AID 1067).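 Also: measures binding of biotinylated aFGF2 protein to printed compounds on slides; z-score merges feature fluorescence and signal-to-noise across triplicate slides.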 Conditions: higher = more signal.
Test [4] in a line: small molecules captured by biotinylated probe aFGF10 – biochemical, small-molecule microarray, fluorescence 635/667, stem cell growth factor project, primary screen (AID 1071).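 Also: score merges 667 nm spot intensity and signal to noise from triplicate slides.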 Conditions: higher = more signal.
Test [5] concerns the target Neurogenic locus notch homolog protein 2 (Homo sapiens) (UniProt Q04721). Nature of the test: small molecules binding Notch2 protein – biochemical, small-molecule microarray, 635 nm fluorescence, stem cell growth factors, primary screen (AID 1073). Conditions: higher = more signal.
Test [6] addresses Pro-neuregulin-1, membrane-bound isoform (Homo sapiens) (UniProt Q02297). Description: small molecules binding neuregulin-1 protein – biochemical, small-molecule microarray, fluorescence 635/667, psychiatric disease protein project, primary screen (AID 1075).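 Also: score combines 667 nm spot fluorescence with signal to noise.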 Conditions: NRG1 binding, 635 nm fluorescence, higher = more signal.
The subject of test [7] is Neuregulin-1 EGF-like domain. Description: small molecules binding NRG1 EGF domain – biochemical, small-molecule microarray, 635 nm fluorescence, primary screen (AID 1081).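 Also: binding of the protein to compounds printed on small-molecule microarray slides.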 Conditions: higher = more signal.
A short description of test [8]: FRG1 expression reporter modulators in myotubes – cell-based, C2C12 myotubes, firefly/Renilla luciferase, luminescence, FRG1 inhibition for FSHD, primary screen (AID 1084). Conditions: FRG1 promoter luciferase, higher = more signal, called active from +8 up or from −8 down.
Test [9] is described as follows: small molecules captured by biotinylated probe aFST – biochemical, small-molecule microarray, fluorescence 635/667, stem cell growth factor project, primary screen (AID 1086).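 Also: score merges 667 nm fluorescence with signal-to-noise of each printed compound spot.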 Conditions: higher = more signal.
A short description of test [10]: binders of probe aHhip on microarray, primary screen, stem cell growth factor project, biochemical, small-molecule microarray, fluorescence 635/667 (AID 1087).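 Also: score merges spot fluorescence at 667nm with spot signal to noise ratio.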 Conditions: higher = more signal.
Test [11] deals with PRMT1 (protein arginine N-methyltransferase 1). Description: small molecules binding arginine methyltransferase PRMT1 – biochemical, small-molecule microarray, 635 nm fluorescence, primary screen (AID 1088).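 Also: binding of Prmt1 protein to compounds spotted on small-molecule microarray slides.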 Conditions: higher = more signal.
Test [12] can be described thus: growth effects on S. cerevisiae YJM789 – YJM789 clinical isolate, OD600, 24 h, basal, primary screen (AID 1089).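 Also: growth of clinical yeast isolate S. cerevisiae YJM 789 seeded 1000 cells per well; test concentration not given here.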 Conditions: higher = more signal, called active from +8 up or from −8 down.
Test [13] can be described thus: S. pombe growth modifiers, basal conditions – strain 972, OD600, 24 h, no modulator, primary screen (AID 1090).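 Also: basal condition with compound alone and no growth modifier present; test concentration not given here.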 Conditions: S. pombe 972 growth, higher = more signal, called active from +8 up or from −8 down.
Test [14] is described as follows: budding yeast growth modifiers under rapamycin – strain BY4716, OD600, 96 h, primary screen (AID 1091). Also: test concentration not given here. Conditions: S. cerevisiae BY4716 + rapamycin, higher = more signal, called active from +8 up or from −8 down.
Test [15] addresses Torsin-1A-interacting protein 2 (Homo sapiens) (UniProt Q8NFQ8). Description: small molecules binding lysate-expressed LULL1 – cell lysate, human LULL1 lysate, 635/667 nm fluorescence, primary screen (AID 1092).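 Also: score merges per-feature 667 nm fluorescence with signal-to-noise.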 Conditions: small-molecule microarray, hLULL1 lysate binding, 635 nm fluorescence; higher = more signal.
Test [16] can be described thus: optical density change of DRC41 E. coli – strain DRC41, OD650, 24 h, E. coli filamentation project, primary screen (AID 1093).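 Also: MC1000 strain lacking acrAB efflux and sulA so SOS filamentation is blocked; test concentration not given here.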 Conditions: E. coli DRC41 growth, higher = more signal, called active from +8 up or from −8 down.
Test [17] in a line: probe aLefty2 binding to arrayed compounds – biochemical, biotinylated probe, 635/667 nm fluorescence, primary screen (AID 1094).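 Also: score merges spot fluorescence near 667 nm with spot signal-to-noise ratio.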 Conditions: small-molecule microarray, higher = more signal.
Test [18] has as its system Noggin (protein binding on small-molecule microarray). Description: small molecules binding Noggin protein – biochemical, 635/667 nm fluorescence, primary screen (AID 1095).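 Also: score merges 667 nm feature fluorescence with signal to noise over triplicate slides.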 Conditions: 635 nm fluorescence, higher = more signal.
Test [19] addresses Neurogenic locus notch homolog protein 3 (Homo sapiens) (UniProt Q9UM47). Description: small molecules binding NOTCH3 protein – biochemical, 635/667 nm fluorescence, primary screen (AID 1096). Conditions: small-molecule microarray, 635 nm fluorescence, higher = more signal.
Test [20] can be described thus: probe aEGFR binding to arrayed compounds – biochemical, biotinylated probe, 635/667 nm fluorescence, primary screen (AID 1097).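 Also: probe is a biotinylated anti-EGFR antibody binding compounds printed on slides; score combines fluorescence near 667 nm and signal to noise of each spot.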 Conditions: small-molecule microarray, higher = more signal.

Sequence of Neurogenic locus notch homolog protein 3 (Homo sapiens) (Q9UM47 whole entry, looked up): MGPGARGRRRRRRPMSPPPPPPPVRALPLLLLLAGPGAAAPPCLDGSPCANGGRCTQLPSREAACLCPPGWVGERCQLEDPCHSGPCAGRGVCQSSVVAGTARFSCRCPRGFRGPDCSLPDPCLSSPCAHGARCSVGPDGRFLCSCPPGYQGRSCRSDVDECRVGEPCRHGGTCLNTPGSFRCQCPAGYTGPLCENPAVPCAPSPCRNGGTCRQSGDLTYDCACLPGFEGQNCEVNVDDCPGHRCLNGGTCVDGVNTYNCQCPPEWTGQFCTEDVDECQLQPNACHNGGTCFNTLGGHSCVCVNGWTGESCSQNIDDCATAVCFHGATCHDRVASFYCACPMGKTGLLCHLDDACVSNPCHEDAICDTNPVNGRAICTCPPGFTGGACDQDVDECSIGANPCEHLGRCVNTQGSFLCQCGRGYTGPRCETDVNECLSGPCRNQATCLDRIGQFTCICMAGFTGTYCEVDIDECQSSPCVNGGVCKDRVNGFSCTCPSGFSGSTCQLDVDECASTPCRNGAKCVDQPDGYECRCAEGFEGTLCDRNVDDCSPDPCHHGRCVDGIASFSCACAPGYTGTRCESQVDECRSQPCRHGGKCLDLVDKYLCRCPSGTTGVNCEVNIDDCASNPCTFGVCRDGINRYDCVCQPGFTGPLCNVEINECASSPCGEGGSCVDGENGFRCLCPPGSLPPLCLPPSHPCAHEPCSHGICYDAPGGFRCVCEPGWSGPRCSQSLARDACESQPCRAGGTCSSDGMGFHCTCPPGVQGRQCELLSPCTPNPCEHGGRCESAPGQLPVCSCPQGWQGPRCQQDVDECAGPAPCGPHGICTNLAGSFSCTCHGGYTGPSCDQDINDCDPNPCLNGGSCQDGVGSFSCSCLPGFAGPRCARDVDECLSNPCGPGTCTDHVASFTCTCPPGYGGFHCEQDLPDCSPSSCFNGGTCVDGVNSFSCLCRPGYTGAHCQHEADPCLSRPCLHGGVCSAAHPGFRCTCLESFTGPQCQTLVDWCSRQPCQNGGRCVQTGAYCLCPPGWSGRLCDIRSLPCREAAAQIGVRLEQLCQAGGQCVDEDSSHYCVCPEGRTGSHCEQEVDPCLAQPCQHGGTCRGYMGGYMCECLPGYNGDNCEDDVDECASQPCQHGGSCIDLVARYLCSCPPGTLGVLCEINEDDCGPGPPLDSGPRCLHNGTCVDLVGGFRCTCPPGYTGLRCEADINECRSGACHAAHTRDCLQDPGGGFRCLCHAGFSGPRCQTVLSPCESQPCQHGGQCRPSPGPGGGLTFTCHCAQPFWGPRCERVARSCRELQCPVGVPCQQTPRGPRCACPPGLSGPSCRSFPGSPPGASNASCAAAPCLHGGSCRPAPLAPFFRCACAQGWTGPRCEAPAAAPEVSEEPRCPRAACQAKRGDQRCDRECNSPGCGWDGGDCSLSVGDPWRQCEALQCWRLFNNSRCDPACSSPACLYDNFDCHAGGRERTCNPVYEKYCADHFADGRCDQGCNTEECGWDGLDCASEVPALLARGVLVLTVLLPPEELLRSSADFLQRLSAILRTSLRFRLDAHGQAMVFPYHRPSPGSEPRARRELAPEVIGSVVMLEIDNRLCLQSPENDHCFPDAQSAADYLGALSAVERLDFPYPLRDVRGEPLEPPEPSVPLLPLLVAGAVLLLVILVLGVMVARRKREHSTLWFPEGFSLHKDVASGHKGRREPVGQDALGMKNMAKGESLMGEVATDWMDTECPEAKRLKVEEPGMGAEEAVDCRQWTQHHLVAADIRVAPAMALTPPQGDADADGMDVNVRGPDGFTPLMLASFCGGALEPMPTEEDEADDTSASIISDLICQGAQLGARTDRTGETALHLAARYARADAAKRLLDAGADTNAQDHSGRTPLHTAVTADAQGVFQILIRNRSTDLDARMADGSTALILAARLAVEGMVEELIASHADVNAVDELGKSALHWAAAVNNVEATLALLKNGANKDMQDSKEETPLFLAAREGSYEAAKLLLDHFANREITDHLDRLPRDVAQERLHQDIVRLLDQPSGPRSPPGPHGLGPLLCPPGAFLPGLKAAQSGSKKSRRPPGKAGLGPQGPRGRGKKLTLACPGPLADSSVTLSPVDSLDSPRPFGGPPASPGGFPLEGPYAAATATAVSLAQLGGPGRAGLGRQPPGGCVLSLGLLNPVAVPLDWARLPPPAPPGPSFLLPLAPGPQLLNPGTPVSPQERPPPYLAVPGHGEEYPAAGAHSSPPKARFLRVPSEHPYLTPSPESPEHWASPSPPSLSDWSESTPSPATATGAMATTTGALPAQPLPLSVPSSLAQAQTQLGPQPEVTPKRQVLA
Sequence of Torsin-1A-interacting protein 2 (Homo sapiens) (Q8NFQ8 whole entry, looked up): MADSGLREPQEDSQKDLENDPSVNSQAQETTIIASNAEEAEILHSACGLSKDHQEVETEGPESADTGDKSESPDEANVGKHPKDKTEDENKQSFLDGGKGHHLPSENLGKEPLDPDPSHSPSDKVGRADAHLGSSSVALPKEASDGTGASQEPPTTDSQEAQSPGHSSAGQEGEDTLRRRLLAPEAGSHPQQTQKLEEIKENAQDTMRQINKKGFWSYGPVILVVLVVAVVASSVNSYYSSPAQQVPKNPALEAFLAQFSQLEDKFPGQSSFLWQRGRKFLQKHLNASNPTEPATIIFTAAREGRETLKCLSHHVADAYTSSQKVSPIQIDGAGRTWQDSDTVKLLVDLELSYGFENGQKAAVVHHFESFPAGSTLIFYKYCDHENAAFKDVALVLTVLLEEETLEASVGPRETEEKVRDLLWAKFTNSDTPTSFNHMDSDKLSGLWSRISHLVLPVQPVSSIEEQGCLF
Sequence of Pro-neuregulin-1, membrane-bound isoform (Homo sapiens) (Q02297 whole entry, looked up, the tested form may be a part, canonical isoform): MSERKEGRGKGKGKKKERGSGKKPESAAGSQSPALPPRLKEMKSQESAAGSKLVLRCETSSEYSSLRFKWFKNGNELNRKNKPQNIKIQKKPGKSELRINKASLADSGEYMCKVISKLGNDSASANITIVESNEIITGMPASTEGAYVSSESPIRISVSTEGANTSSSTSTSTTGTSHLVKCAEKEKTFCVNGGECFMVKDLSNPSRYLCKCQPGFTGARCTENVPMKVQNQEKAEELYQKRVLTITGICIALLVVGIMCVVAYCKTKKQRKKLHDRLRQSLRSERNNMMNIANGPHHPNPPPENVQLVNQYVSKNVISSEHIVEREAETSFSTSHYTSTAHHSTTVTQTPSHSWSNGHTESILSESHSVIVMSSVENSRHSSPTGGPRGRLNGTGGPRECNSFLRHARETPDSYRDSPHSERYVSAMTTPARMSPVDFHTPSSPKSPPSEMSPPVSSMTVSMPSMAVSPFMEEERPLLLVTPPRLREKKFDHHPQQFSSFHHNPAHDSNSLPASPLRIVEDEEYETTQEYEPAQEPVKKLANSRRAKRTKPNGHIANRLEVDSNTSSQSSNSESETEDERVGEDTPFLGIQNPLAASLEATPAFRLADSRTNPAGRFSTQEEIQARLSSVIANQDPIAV

Regarding `CN(C)CCCN1C(=O)[C@@]2(c3ccc([N+](=O)[O-])cc3)CC(=O)N(C3CCCCC3)[C@@H]2c2ccc(CO)cc21`, the composite z-score in test [1] was -0.363; in test [2], -0.0124; in test [3], -0.107; in [4], 0.251; in test [5] it was 0.166; in test [6] it was -0.483. The composite z-score was -1.19 in test [7]; 0.161 in test [9]; -0.353 in [10]; -0.282 in test [11]; -0.933 in test [15]; -0.142 in test [17]. Further, the composite z-score was -0.233 in test [18], -0.0488 in test [19] and -0.103 in [20]. Besides, the z-score is 1.19 (inactive) in test [8]; -1.34 (inactive) in [12]; -1.09 (inactive) in test [13]; -2.61 (inactive) in [14]; -1.22 (inactive) in test [16].
Take `C=CC[C@@]1(C(N)=O)N=C(c2ccc(OCCCO)cc2)O[C@@H]1c1ccccc1N=[N+]=[N-]`: the composite z-score in [1] was determined as 1.68; in test [2], 0.444; in test [3], 0.069; in test [4], 1.08; in [5], 1.13; in [6], 1.5. The composite z-score in [7] is 1.34; in test [9] it was 1.03; in test [10], 0.0769; in test [11], 1.14; in test [15], 2.44; in [17] it was 0.429. Also, the results for the composite z-score in test [18], in test [19] and in [20] were 0.404, -0.299 and 0.317, respectively. For the same compound, the z-score in test [8] was 2.64 (inactive); in [12], -0.545 (inactive); in test [13], 0.0584 (inactive); in test [14], -1.15 (inactive); in [16] it was 1.4 (inactive).
In the case of `CC1CC/C=C\[C@H]2OC34C=CCN(c5ccc6ccccc6c5)C(=O)[C@H]3N(CCCCCO)C(=O)[C@@H]4C2C(=O)O1` (stereo not given in full), the composite z-score in test [1] was -0.46; in [2] it was -0.0205; in [3], -0.159; in [4] it was -1.01; in test [5] it was -1.04; in [6], -0.712. In addition, the composite z-score is -0.734 in test [7]; -0.818 in test [9]; -0.306 in [10]; -0.712 in test [11]; -1.87 in [15]; 0.182 in test [17]. Besides, the composite z-score in test [18] is -1.21; in test [19] it was -0.7; in test [20] it was -0.233. For the same compound, the z-score in [8] is 0.772 (inactive); in [12], 0.231 (inactive); in test [13] it was 0.0271 (inactive); in test [14] it was -0.32 (inactive); in test [16] it was -0.603 (inactive).
`Oc1ccc2cc[n+](Cc3cccc(OC(F)(F)F)c3)cc2c1`: the composite z-score is -0.446 in test [1]; 1.77 in test [2]; -0.0841 in [3]; -0.0974 in [4]; 0.0892 in test [5]; -0.322 in [6]. In addition, the composite z-score in test [7] is 0.921; in test [9], 0.191; in test [10], 0.0749; in [11], 0.488; in test [15] it was 1.65; in [17], -0.0541. In addition, the composite z-score in test [18] was 1.26; in test [19], 0.646; in test [20], -0.0177. Also, the z-score in [8] was 0.498 (inactive); in [12], 0.573 (inactive); in test [13], 0.439 (inactive); in test [14], 4.58 (inactive); in test [16] it was 0.713 (inactive).
On to `O=c1cccc(-c2cccc3ccccc23)o1`, for which the composite z-score is 0.745 in test [1]; -0.378 in test [2]; -0.0316 in test [3]; -0.413 in [4]; -0.0766 in [5]; -0.159 in test [6]. The composite z-score in [7] is 0.75; in test [9], 0.0143; in [10], 0.0053; in [11], -0.106; in [15] it was 0.877; in [17] it was 0.303. For the same compound, the values for the composite z-score in test [18], in test [19] and in [20] were -0.364, -0.107 and -0.2, respectively. The z-score was 3.63 (inactive) in test [8]; -5.22 (inactive) in test [12]; -13.3 (active) in test [13]; 4.08 (inactive) in [14]; 1.48 (inactive) in test [16].
